Data published in PubChem BioAssay AID1159580 (chemical genetic matrix, 2015).
“And” between values parts separate entries of the source, which are not always exact repeats. Identical values can stand only once. In all, about 5,500 compounds went through this assay and about 2,000 (36%) were called active. About 18% were inconclusive and are not listed. No stated cut-off is given here; in the data, active means normalized growth mostly below about 0.91 (no sharp cut-off); inconclusive means no clear call, values can overlap the other calls; inactive means mostly above about 0.92. This is one part of the list.

Assay: chemical genetic growth profiling, strain panel (AID 1159580);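 further: tested at 20 µM; growth read once vehicle control cultures reached saturation at 30 °C; 1 = growth at the plate median or of vehicle wells; lower values mean less growth of the strain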
Settings: S. cerevisiae deletion strains, growth OD

Measured: normalized growth

CCOc1ccc(NC(C)=O)cc1
inactive: locus YAL013W, strain DEP1, hits give low values 1.02 | locus YAL021C, strain ccr4, hits give low values 1.01 | locus YAL026C, strain drs2, hits give low values 1.01 | locus YAL030W, strain snc1, hits give low values 1.02 | locus YBL061C, strain skt5, hits give low values 1.02 | locus YBR009C, strain hhf1, hits give low values 1.01 | locus YBR021W, strain FUR4, hits give low values 0.963 | locus YBR023C, strain chs3, hits give low values 1.01 | locus YBR171W, strain sec66, hits give low values 1.02 | locus YBR229C, strain ROT2, hits give low values 1 | locus YBR231C, strain swc5, hits give low values 1.02 | locus YBR279W, strain paf1, hits give low values 1.01 | locus YCL011C, strain gbp2, hits give low values 1.02 | locus YCL016C, strain dcc1, hits give low values 1.02 | locus YCL029C, strain bik1, hits give low values 0.989 | locus YCL061C, strain MRC1, hits give low values 1.01 | locus YCL069W, strain vba3, hits give low values 1.02 | locus YCR088W, strain abp1, hits give low values 1.02 | locus YDL005C, strain med2, hits give low values 1.02 | locus YDL035C, strain GPR1, hits give low values 0.997 | locus YDL040C, strain nat1, hits give low values 1.01 | locus YDL074C, strain BRE1, hits give low values 1.06 | locus YDL101C, strain DUN1, hits give low values 1.01 | locus YDL134C, strain PPH21, hits give low values 1 | locus YDL185W, strain tfp1, hits give low values 0.959 | locus YDL192W, strain arf1, hits give low values 0.991 | locus YDR001C, strain nth1, hits give low values 1.02 | locus YDR069C, strain doa4, hits give low values 1 | locus YDR101C, strain arx1, hits give low values 0.998 | locus YDR137W, strain rgp1, hits give low values 1.03 | locus YDR150W, strain NUM1, hits give low values 0.991 | locus YDR159W, strain sac3, hits give low values 1.01 | locus YDR162C, strain NBP2, hits give low values 1.01 | locus YDR195W, strain ref2 1.02 | locus YDR297W, strain sur2, hits give low values 1.02 | locus YDR318W, strain mcm21, hits give low values 0.997 | locus YDR334W, strain swr1, hits give low values 1.02 | locus YDR335W, strain msn5, hits give low values 1.02 | locus YDR388W, hits give low values 1 | locus YDR392W, strain spt3, hits give low values 0.953 | locus YDR502C, strain sam2, hits give low values 0.994 | locus YEL003W, strain gim4, hits give low values 1.02 | locus YEL037C, strain rad23, hits give low values 1.01 | locus YEL061C, strain CIN8 (second series), hits give low values 1.02 | locus YEL061C, strain CIN8, hits give low values 1.04 | locus YER015W, strain faa2, hits give low values 1.01 | locus YER016W, strain bim1, hits give low values 1 | locus YER110C, hits give low values 0.979 | locus YER111C, strain swi4, hits give low values 1.02 | locus YER155C, strain BEM2 (second series), hits give low values 1.02 | locus YER155C, strain BEM2, hits give low values 0.984 | locus YER167W, strain BCK2, hits give low values 0.979 | locus YFR010W, strain ubp6, hits give low values 1.02 | locus YGL078C, strain dbp3, hits give low values 0.985 | locus YGL086W, strain mad1, hits give low values 0.984 | locus YGL167C, strain pmr1, hits give low values 1.02 | locus YGL173C, strain kem1, hits give low values 1.01 | locus YGL227W, strain vid30, hits give low values 1 | locus YGL240W, strain doc1, hits give low values 1.02 | locus YGL248W, strain PDE1, hits give low values 1.01 | locus YGL253W, strain hxk2, hits give low values 1.01 | locus YGR078C, strain PAC10, hits give low values 1 | locus YGR135W, strain pre9, hits give low values 1 | locus YGR229C, strain SMI1, hits give low values 1.02 | locus YGR252W, strain gcn5, hits give low values 0.986 | locus YHR013C, strain ard1, hits give low values 1.06 | locus YHR027C, strain rpn1, hits give low values 1 | locus YHR030C, strain SLT2, hits give low values 0.984 and 1.02 | locus YHR079C, strain IRE1 (second series), hits give low values 0.995 | locus YHR079C, strain IRE1, hits give low values 1.03 | locus YHR094C, strain hxt1, hits give low values 0.975 | locus YHR129C, strain ARP1, hits give low values 1.01 | locus YHR142W, strain chs7, hits give low values 1.01 | locus YHR200W, strain rpn10, hits give low values 0.992 | locus YIL066C, strain RNR3, hits give low values 1 | locus YIL073C, strain SPO22, hits give low values 0.916 | locus YIL125W, strain kgd1, hits give low values 0.988 | locus YIR030C, strain dcg1, hits give low values 1 | locus YJL092W, strain hpr5, hits give low values 1.01 | locus YJL095W, strain BCK1 (second series), hits give low values 1.01 | locus YJL095W, strain BCK1, hits give low values 1.09 and 1.01 | locus YJL115W, strain asf1, hits give low values 1.01 | locus YJL129C, strain trk1, hits give low values 1.02 | locus YJL134W, strain LCB3, hits give low values 0.985 | locus YJL154C, strain vps35, hits give low values 1.01 | locus YJL164C, strain tpk1, hits give low values 1.02 | locus YJL166W, strain qcr8, hits give low values 1.02 | locus YJL168C, strain set2, hits give low values 0.986 | locus YJL187C, strain SWE1 (second series), hits give low values 0.996 | locus YJL187C, strain SWE1, hits give low values 1.02 | locus YJR043C, strain POL32, hits give low values 1.14 | locus YJR066W, strain TOR1, hits give low values 0.961
